Sampled rows, rich in hits. Any-hit rate of the full collection: about 0.19%.
Bfl-1 Bim block = inhibitors of Bim binding to Bfl-1, primary screen, biochemical, multiplexed, bead-based flow cytometry; AID 1008, 2008; Bcl-2-related protein A1 (Homo sapiens), Q16548; 190,000 tested, 0.12% active; Bim-Bfl-1 binding inhibition; inhibition, % at 10 µM
Bcl-2 Bim block = inhibitors of Bim-Bcl-2 binding, primary screen, biochemical, multiplexed, human Bcl-2 family. Apoptosis regulator Bcl-2 (Homo sapiens), P10415. Bead-based flow cytometry, Bim peptide-Bcl-2 binding. inhibition, % at 10 µM. 190,000 tested, 0.06% active. AID 950, 2007; in the data active means inhibition above about 40%
Target sequence (P10415 whole entry, looked up): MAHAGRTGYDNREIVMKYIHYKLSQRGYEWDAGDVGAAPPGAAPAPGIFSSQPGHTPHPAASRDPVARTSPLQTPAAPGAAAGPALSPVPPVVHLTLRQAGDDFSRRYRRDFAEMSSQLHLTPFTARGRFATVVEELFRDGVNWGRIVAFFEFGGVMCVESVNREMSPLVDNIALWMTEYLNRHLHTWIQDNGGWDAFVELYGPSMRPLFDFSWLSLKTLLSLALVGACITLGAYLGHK
Bim-Bcl-B = inhibitors of Bim-Bcl-B binding, primary screen, biochemical, multiplexed, human Bcl-2 family | bead-based flow cytometry, Bim peptide-Bcl-B binding | inhibition, % at 10 µM | 190,000 tested, 0.073% active | Bcl-2-like protein 10 (Homo sapiens), Q9HD36
Bim-Bcl-XL = inhibitors of Bim-Bcl-XL binding, primary screen, biochemical, multiplexed, bead flow cytometry, human Bcl-XL; Bcl-2-like protein 1 (Homo sapiens), Q07817; Bim peptide-Bcl-XL binding, fluorescence; inhibition, % at 10 µM; 190,000 tested, 0.04% active; AID 1007, 2008
Bcl-W Bim block = inhibitors of Bim binding to Bcl-W, primary screen, biochemical, multiplexed, bead-based flow cytometry. inhibition, % at 10 µM. 190,000 tested, 0.02% active. Bcl-2-like protein 2 (Homo sapiens), Q92843. Bim peptide-Bcl-W binding;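 further: higher means less fluorescent Bim peptide bound to Bcl-W beads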
Target sequence (Q92843 whole entry, looked up): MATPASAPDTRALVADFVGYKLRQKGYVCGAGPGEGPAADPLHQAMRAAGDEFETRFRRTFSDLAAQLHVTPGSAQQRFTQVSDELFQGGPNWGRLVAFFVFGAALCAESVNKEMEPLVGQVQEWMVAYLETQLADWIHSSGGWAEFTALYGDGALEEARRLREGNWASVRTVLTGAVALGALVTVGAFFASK
Large screens that a line does not name were inactive. Unless noted, no stated cut-off is given here; in the data, active means inhibition above about 40%.

O=C(CNC(=O)c1ccccc1Br)N/N=C/c1ccc(O)cc1	none
COc1ccc(NCc2n[nH]c(=O)c3ccccc23)cc1	none
CSC1=NC(=O)/C(=C/c2ccc(SC)cc2)S1	none
Clc1ccc(Cl)c2sc(N3CCCC3)nc12	none
COc1ccc(OC)c(N=c2ssnc2Cl)c1	Bfl-1 Bim block 41
COc1ccc(C(=S)N2CCCCCC2)cc1	Bfl-1 Bim block 52.0, Bim-Bcl-XL 53.0, Bcl-W Bim block 46.0
Brc1ccc2ncnc(Nc3ccc(N4CCOCC4)cc3)c2c1	Bim-Bcl-B 48
O=C(N/N=C/c1ccc(-c2ccccc2[N+](=O)[O-])o1)c1cncc(Br)c1	Bim-Bcl-XL 48
CC(=NCCCn1ccnc1)C1=C(O)c2ccccc2C1=O	Bfl-1 Bim block 63, Bcl-2 Bim block 87, Bim-Bcl-B 86
COc1cc(CNc2ccc(N3CCCC3)cc2)ccc1OCc1ccccc1F	none
Clc1nc2ccccc2cc1/C=N/Nc1nc2ccccc2[nH]1	Bfl-1 Bim block 69.0, Bcl-2 Bim block 93.0, Bim-Bcl-B 94.0, Bim-Bcl-XL 58.0, Bcl-W Bim block 58.0
CCCCCCc1cc2cc(C(=O)Nc3ccccc3)c(=O)oc2cc1O	Bcl-2 Bim block 45.0, Bim-Bcl-B 50.0
CCOc1ccccc1N(CC(=O)Nc1ccc(S(=O)(=O)N2CCOCC2)cc1)S(=O)(=O)c1ccc(Cl)cc1	none
O=C(O)C(Cc1c[nH]c2ccccc12)N1CCS(=O)(=O)CC1 (stereo not given)	none
CCc1nnc(NS(=O)(=O)c2ccc(Nc3ccc4nonc4c3[N+](=O)[O-])cc2)s1	none
O=C(c1ccc(Cl)cc1)c1oc2ccccc2c1CS(=O)c1ccccc1 (stereo not given)	none
CN(C)c1ncc(C2=C(Cl)C(=O)C(N3CCCC3)=C(Cl)C2=O)s1	Bfl-1 Bim block 92, Bcl-2 Bim block 70, Bim-Bcl-B 46, Bim-Bcl-XL 48, Bcl-W Bim block 83
O=c1[nH]c(=O)c2nnc(N/N=C\c3ccc(O)cc3)nc2[nH]1	Bim-Bcl-XL 44
Nc1ccc(N2CCN(c3ccc(F)cc3)CC2)cc1	none
CN1C(=S)SC(C)(C)C1N(O)C(=O)Nc1ccc(Cl)cc1 (stereo not given)	none
COc1ccc(CCNc2nc(=S)[nH]c3cc(OC)c(OC)cc23)cc1OC	Bim-Bcl-XL 48.0
COc1cc2[nH]c(=S)nc(NCCc3ccc(S(N)(=O)=O)cc3)c2cc1OC	Bim-Bcl-XL 55.0
COc1cc2[nH]c(=S)nc(NC3CCCC3)c2cc1OC	Bim-Bcl-XL 44
CC1Cc2ccccc2N1C(=O)c1ccc(N2CCCC2)c([N+](=O)[O-])c1 (stereo not given)	Bcl-2 Bim block 56, Bim-Bcl-B 72
N#Cc1c2ccc(O)cc2n2ccccc12	none
O=C(Nc1ccccc1)c1ccc2nc(-c3ccco3)c(-c3ccco3)nc2c1	Bfl-1 Bim block 45.0
Cn1ccc(-c2ccccc2)n1	none
CCc1noc(C)c1C(=O)Nc1nnc(C2CCCCC2)s1	none
CCC(/C=C1\Sc2ccc(OC)cc2N1CCO)=C\c1sc2ccc(OC)cc2[n+]1CCO	Bfl-1 Bim block 62.0, Bcl-2 Bim block 60.0, Bim-Bcl-XL 51.0, Bcl-W Bim block 40.0
CCCn1c(C)cc(-c2csc(N)n2)c1C	Bim-Bcl-B 46.0
O=C1C(Cl)=C(N2CCCCC2)C(=O)C(Cl)=C1c1cnc(N2CCCCC2)s1	Bfl-1 Bim block 91, Bcl-2 Bim block 69, Bim-Bcl-B 52, Bim-Bcl-XL 49, Bcl-W Bim block 85
O=C(NCCO)Nc1ccc2nsnc2c1	none
COc1cc2[nH]c(=S)nc(Nc3ccc(NC(C)=O)cc3)c2cc1OC	Bim-Bcl-XL 50.0
CCOc1ccc(NC(=O)C2C(C(=O)O)C3(Cl)C(Cl)=C(Cl)C2(Cl)C3(Cl)Cl)cc1 (stereo not given)	none
COCCCNc1nc(=S)[nH]c2cc(OC)c(OC)cc12	none
Cc1cccc(OCC(=O)NC(=S)Nc2ccc(S(=O)(=O)NC3CCCCC3)cc2)c1	none
CCOC(=O)c1sc(NC(=O)CSc2n[nH]c(-c3ccccc3)n2)c(C#N)c1C	none
Cc1[nH]nc(SCC(=O)NCc2ccc(F)cc2)c1[N+](=O)[O-]	Bim-Bcl-XL 42.0
CCc1ccc2nc(N3C(=O)c4oc5ccccc5c(=O)c4C3c3ccc(OC)c(OC)c3)sc2c1 (stereo not given)	none
